The record followed here is PubChem BioAssay (NCATS).

Where “and” joins values, the source holds several entries; their conditions need not be identical. Equal entries are not always repeated. Inconclusive results are not listed. Unmarked numbers belong to inactive results. Calls of active or inactive are those of the source. The call rests on the fitted dose curve; in most records, active means well fitted curve in the direction sought with a large enough effect; inconclusive means small, poorly fitted or top-dose-only effect, or another doubt; inactive means no such curve, though single readings can be large; an effect the other way counts as inactive or inconclusive.

The target of assay [1] is Cytochrome P450 3A7 (Homo sapiens) (UniProt P24462). Put plainly: Cytochrome P450 family 3 subfamily A member 7 (CYP3A7) small molecule antagonists: luciferase biochemical qHTS assay (AID 1963596). Further: on the % scale 0 is the no-effect control and ±100 the full control effect; nearly all actives have a fitted effect of over 40% in size. The essentials: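 Biochemical CYP3A7 activity measured with P450-Glo system: luciferin formed from proluciferin substrate in NADPH-driven reaction (1 h, room temperature) after 10 min compound preincubation. Signal in relative luminescence units.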
Chain of Cytochrome P450 3A7 (Homo sapiens) (P24462 whole entry, looked up): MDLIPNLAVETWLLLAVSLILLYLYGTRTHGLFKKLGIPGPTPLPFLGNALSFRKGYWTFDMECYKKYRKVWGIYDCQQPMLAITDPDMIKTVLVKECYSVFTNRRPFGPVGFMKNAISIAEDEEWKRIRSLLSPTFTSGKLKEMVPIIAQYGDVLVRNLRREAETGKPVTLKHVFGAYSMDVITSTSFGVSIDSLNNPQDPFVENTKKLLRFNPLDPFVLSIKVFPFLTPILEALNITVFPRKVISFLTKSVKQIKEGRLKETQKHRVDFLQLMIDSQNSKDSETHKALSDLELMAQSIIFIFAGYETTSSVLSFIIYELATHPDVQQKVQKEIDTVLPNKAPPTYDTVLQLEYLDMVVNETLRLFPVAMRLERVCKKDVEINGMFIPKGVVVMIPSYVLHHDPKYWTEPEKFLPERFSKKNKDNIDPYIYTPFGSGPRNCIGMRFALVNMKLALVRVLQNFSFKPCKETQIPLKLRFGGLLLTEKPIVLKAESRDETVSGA
(In qHTS, concentration-response curves come from the screen itself.)

The nature of assay [2]: Viability qHTS for spleen associated tyrosine kinase inhibitor (SYKi) naive MV4-11 cells (AID 1963823). Further: nearly all actives have a fitted effect of over 40% in size. Further: potency means the concentration at half of the fitted maximal effect. The essentials:
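SYK inhibitor-naive MV4-11 cells, 500 per well, exposed to compounds for 72 hr at 37 C, 5% CO2. Viability read as CellTiter-Glo luminescence after 10 min at room temperature.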

A short description of assay [3]: Viability qHTS for spleen associated tyrosine kinase inhibitor (SYKi) drug resistant MV4-11 cells (AID 1963824). Further: nearly all actives have a fitted effect of over 35% in size. Further: potency means the concentration at half of the fitted maximal effect. The method, boiled down:
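SYK inhibitor-resistant MV4-11 AML cells, 500 per well, added to predispensed compounds and incubated 72 hr at 37 C, 5% CO2. Viability measured by CellTiter-Glo luminescence after 10 min at room temperature.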

A short description of assay [4]: Cellular viability qHTS for adrenocortical cancer (ACC) cell line SW-13 (AID 1963989).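 Further: cells grown in serum-free medium with ITS supplement; on the % scale 0 is the no-effect control and ±100 the full control effect; nearly all actives have a fitted effect of over 65% in size.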 Conditions: SW-13 ACC cells viability, CellTiter-Glo, 48 h; activity (max response): active compounds read low. The method, boiled down:
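IC50 and maximal-response values come from four-parameter logistic fits of titration data. SW-13 cells in serum-free medium received compounds (up to 46 uM final) for 48 h before CellTiter-Glo luminescence.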

Assay [5] is described as follows: Cellular viability qHTS for adrenocortical cancer (ACC) cell line NCI-H295R (AID 1963990). Further: nearly all actives have a fitted effect of over 60% in size. Further: potency means the concentration at half of the fitted maximal effect.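 On activity change, negative = viability loss: 0% = DMSO only wells and -100% = full killing with cytotoxic reference compound.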 The method, boiled down:
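Adrenocortical carcinoma cells, suspended at 300 000 cells/mL in serum-free DMEM plus ITS, rested overnight before pin transfer of compound. After two days' incubation, ATP-dependent luminescence was recorded and curve-fitted.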

Regarding `CCCCCCCC(=O)[O-].CCCCCCCC(=O)[O-].[Zn+2]`, the Potency entry in assay [1], in assay [2], in assay [3] and in assay [5] was “inactive” throughout. For the same compound, in assay [4], the activity (max response) was 2.96%.
As to `Nc1ccc(C(=O)O)cc1`, the Potency entry in assay [1], in assay [2], in assay [3] and in assay [5] was “inactive” throughout. For the same compound, the activity (max response) in assay [4] is 6.83%.
Turning to `O=c1[nH]c2ccccc2c(=O)n1CCCl`, the Potency entry in assay [1], in assay [2], in assay [3] and in assay [5] was “inactive” each time. Besides, the activity (max response) in assay [4] was 10.7%.
Turning to `O=C(O)Cc1csc(-c2ccc(Cl)cc2)n1`, the Potency result in assay [1], in assay [2], in assay [3] and in assay [5] was “inactive” throughout. Moreover, the activity (max response) in assay [4] is -3.04%.
For `Oc1ccc(C(O)CNCCCCCCNCC(O)c2ccc(O)c(O)c2)cc1O` (stereo not drawn), the Potency entry in assay [1], in assay [2], in assay [3] and in assay [5] was “inactive” in each case. In addition, the activity (max response) in assay [4] was -8.39%.
As for `Cc1coc2ccccc2c1=O`, the Potency result in assay [1], in assay [2], in assay [3] and in assay [5] was “inactive” each time. In assay [4], the activity (max response) is 19.3%.
`Nc1ncnc2c1C(=O)N(c1ccc(C3CCC(CC(=O)O)CC3)cc1)CCO2` (stereo not drawn): the Potency entry in assay [1], in assay [2], in assay [3] and in assay [5] was “inactive” each time. Further, in assay [4], the activity (max response) was 10.6%.
Consider `CC(C)(C)NCC(O)COc1cccc2c1CCC(=O)N2` (stereo not drawn), for which the Potency result in assay [1], in assay [2], in assay [3] and in assay [5] was “inactive” each time. Also, the activity (max response) in assay [4] is 3.97%.
Turning to `CCOc1nc2cccc(C(=O)O)c2n1Cc1ccc(-c2ccccc2-c2nn[nH]n2)cc1`, the Potency result in assay [1], in assay [2], in assay [3] and in assay [5] was “inactive” throughout. The activity (max response) in assay [4] is 10.5%.
On to `O=c1[nH]c(=O)c2ccccc2o1`, for which the Potency entry in assay [1], in assay [2], in assay [3] and in assay [5] was “inactive” each time. In assay [4], the activity (max response) is 6.04%.
On to `COc1ccc(C(=O)N2CCN(CC(=O)N3CCOCC3)CC2)cc1`, for which the Potency entry in assay [1], in assay [2], in assay [3] and in assay [5] was “inactive” each time. Further, in assay [4], the activity (max response) was 8.16%.
As to `CN(C)c1ccc(O)c2c1C[C@H]1C[C@H]3[C@H](N(C)C)C(=O)C(C(N)=O)=C(O)[C@@]3(O)C(=O)C1=C2O`, the Potency result in assay [1] and in assay [5] was “inactive” in each case. The Potency in assay [2] and in assay [3] was 20.9 µM (active) throughout. The activity (max response) in assay [4] was -4.3% and 1.01%.
For the compound `CN(C)CCN(Cc1cccs1)c1ccccn1`, the Potency entry in assay [1], in assay [2], in assay [3] and in assay [5] was “inactive” in each case. Also, the activity (max response) in assay [4] is 15.3%.
Take `Cn1c([N+](=O)[O-])cnc1COC(N)=O`: the Potency result in assay [1], in assay [2], in assay [3] and in assay [5] was “inactive” throughout. For the same compound, the activity (max response) in assay [4] was -4.89%.
Take `COC(=O)c1cc(Cl)c(NC(C)=O)cc1OC`: the Potency entry in assay [1], in assay [2], in assay [3] and in assay [5] was “inactive” each time. In addition, the activity (max response) in assay [4] is 11.7%.
With `COc1cc(/C=C/C(N)=O)cc(OC)c1OC`, the Potency entry in assay [1], in assay [2], in assay [3] and in assay [5] was “inactive” in each case. The activity (max response) in assay [4] is 17.9%.
Consider `NC(Cc1ccc(Cl)cc1)C(=O)O` (stereo not drawn), for which the activity change, negative = inhibition in assay [1] is -2.28% [at 0.91 µM]. Also, the viability (% of control) in assay [2] is 87.6% [at 0.588 µM]. The viability, % of control in assay [3] was 93.1% [at 0.588 µM]. Further, in assay [4], the activity (max response) was -3.09%. For the same compound, in assay [5], the activity change, negative = viability loss was -11% [at 0.587 µM].
Take `O=C1NC(=O)[C@@]2(CCOc3ccc(F)cc32)N1`: the Potency result in assay [1], in assay [2], in assay [3] and in assay [5] was “inactive” each time.
For the compound `O=Cc1ccccc1C=O`, the Potency result in assay [1], in assay [2], in assay [3] and in assay [5] was “inactive” throughout. Further, in assay [4], the activity (max response) is 0.792%.
As to `CC1=NS(=O)(=O)c2cc(Cl)ccc2N1`, the Potency result in assay [1], in assay [2], in assay [3] and in assay [5] was “inactive” in each case. Also, the activity (max response) in assay [4] is 8.23%.
Regarding `Nc1cc(=O)[nH]c(N)n1`, the Potency result in assay [1], in assay [2], in assay [3] and in assay [5] was “inactive” each time. Also, the activity (max response) in assay [4] is -6.62%.
`Nc1c2c(nc3ccccc13)CCCC2O` (stereo not drawn): the Potency result in assay [1], in assay [2] and in assay [5] was “inactive” in each case. For the same compound, the Potency in assay [3] was 0.841 µM (active). The activity (max response) in assay [4] was 13%.
Consider `NC(N)=NS(=O)(=O)c1ccc(N)cc1`, for which the Potency entry in assay [1], in assay [2], in assay [3] and in assay [5] was “inactive” each time. The activity (max response) in assay [4] was 7.35%.
Take `O=C(NCCCN1CCOCC1)c1ccc(Cl)cc1`: the Potency entry in assay [1], in assay [2], in assay [3] and in assay [5] was “inactive” in each case. Further, the activity (max response) in assay [4] is 5.56%.
Turning to `CCOC(=O)OC(C)OC1=C(C(=O)Nc2ccccn2)N(C)S(=O)(=O)c2ccccc21` (stereo not drawn), the Potency result in assay [1], in assay [2], in assay [3] and in assay [5] was “inactive” in each case. Further, the activity (max response) in assay [4] is 1.88%.
For `CN(C)CC/C=C1/c2ccccc2COc2ccc(CC(=O)O)cc21`, the Potency result in assay [1], in assay [2], in assay [3] and in assay [5] was “inactive” each time. In addition, in assay [4], the activity (max response) was 1.77% and 7.73%.
Consider `Cc1cc2c(cc1S(N)(=O)=O)S(=O)(=O)CCC2`, for which the Potency entry in assay [1], in assay [2], in assay [3] and in assay [5] was “inactive” in each case. Further, the activity (max response) in assay [4] was 12.2%.
In the case of `CC(C)NC[C@@H](O)COc1ccc(CC(N)=O)cc1`, the Potency result in assay [1], in assay [2], in assay [3] and in assay [5] was “inactive” in each case. Besides, the activity (max response) in assay [4] is 7.4%.
Turning to `CC(C)(C)c1ccc(C(O)CCCN2CCC(C(O)(c3ccccc3)c3ccccc3)CC2)cc1` (stereo not drawn), the Potency entry in assay [1] is “inactive”. The Potency is 21.1 µM (active) in assay [2], 11.9 µM (active) in assay [3] and 4.11 µM (active) in assay [5].
`NC(CS)C(=O)O` (stereo not drawn): the Potency entry in assay [1], in assay [2], in assay [3] and in assay [5] was “inactive” in each case. Moreover, the activity (max response) in assay [4] was 12.6%.
Take `O=C1C(=O)c2ccccc2C(O)=C1C1CCC(c2ccc(Cl)cc2)CC1` (stereo not drawn): the Potency result in assay [1], in assay [2], in assay [3] and in assay [5] was “inactive” throughout. For the same compound, the activity (max response) in assay [4] is 9.49%.
